PubChem BioAssay

Experiment: Plasmodium falciparum growth inhibition, primary screen, strain 3D7, DAPI fluorescence, 100 nL (AID 1184);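 further: parasites grown inside human red blood cells in medium with human serum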
Settings: P. falciparum 3D7 growth, 3 d, higher = more signal

Structure (SMILES) | z-score
COc1ccc(O[C@H]2C=C[C@@H](c3ccccc3)O[C@@H]2CON=C(C)C)cc1 | 0.894
COc1cccc([C@H]2Oc3ccc(OC)cc3C(=NO[C@@H]3O[C@H](COC(C)=O)[C@@H](OC(C)=O)[C@H](OC(C)=O)[C@H]3OC(C)=O)[C@@H]2O)c1 | 0.956
CCCCC#C[C@@H]1C=C[C@H](Oc2ccc(C(=O)OC)cc2)[C@@H](COC(=O)OCC)O1 | -0.332
CCC(=O)[C@@]1(O)C(=O)N2C(=C3C(=O)OCC[C@@H]31)N(Cc1ccccc1)C(C)=C(C(=O)OC)[C@H]2c1ccccc1 | 0.663
C[C@H]1Cc2c(COc3ccccc3)nc3c(c2CO1)CN(CCOc1ccccc1)CC3 | 0.668
CCOC(=O)NN=C1C[C@@H](O)[C@@H](O)[C@@H]2[C@@H]3C(=O)N(Cc4ccc5c(c4)OCO5)C(=O)[C@@H]3CC[C@H]12 | -0.948
COc1cccc([C@H]2Oc3ccc(OC)cc3C(=NO[C@@H](C)c3cn([C@H](CO)Cc4ccccc4)nn3)[C@@H]2O)c1 | -0.868
CO[C@@H]1COC(=O)[C@H](CCSC)NC(=O)CC=C[C@@H](C)COC(=O)CCC[C@H]1C | -0.766
CO[C@@H]1COC(=O)CC=C[C@@H](C)[C@H](OC)COC(=O)[C@@H](C)COC(=O)CC=C[C@H]1C | 0.301
Cc1cc2c(nc1C)CCCCN2CC(C)ON=C1[C@H]2CCn3c(=O)n(-c4ccccc4)c(=O)n3[C@H]2[C@H](O)[C@@H]2O[C@H]12 (stereo not given in full) | -1.94
CCOC(=O)NN=C1C[C@@H](O)[C@@H](O)[C@@H]2[C@@H]3C(=O)N(c4cccc(Oc5ccccc5)c4)C(=O)[C@@H]3CC[C@@H]12 | -0.512
COc1ccc(COC(=O)NN=C2C[C@@H](O)[C@@H](O)[C@@H]3[C@@H]4C(=O)N(c5cccc(Oc6ccccc6)c5)C(=O)[C@@H]4CC[C@@H]23)cc1 | -0.374
COC(=O)[C@H](C)NC(=O)CCC1CC(OC(=O)NCc2ccc3c(c2)OCO3)CC2(CCCC(COC(=O)NCC(c3ccccc3)c3ccccc3)O2)O1 (stereo not given in full) | -1.77
CO[C@H]1COC(=O)[C@H](C)NC(=O)[C@@H](C)COC(=O)[C@H]2CCCN2C(=O)CC=C[C@H]1C | 0.43
O=C1[C@H]2[C@H]3[C@H](O)[C@H](O)CC(=NO[C@@H]4O[C@H](CO)[C@@H](O)[C@H](O)[C@H]4O)[C@H]3CC[C@H]2C(=O)N1c1cccc(Oc2ccccc2)c1 | -0.418
CC(=O)OC[C@H]1O[C@H](C#Cc2ccccc2)C=C[C@@H]1OC(C)=O | 0.0037
COc1ccc(C#C[C@@H]2C=C[C@H](OC(C)=O)[C@@H](COC(C)=O)O2)cc1 | 0.714
CC(=O)Nc1ccc([C@@H]2N[C@H](C(=O)O)CC[C@H]2C)cc1 | 0.962
COC(=O)CC=C[C@@H](C)[C@@H]1C=C[C@H](O)[C@@H](CO)O1 | 0.247
CC(=O)OC[C@H]1O[C@@H](ON=C(C)CCN2CCCc3nc(C)c(C)cc32)[C@H](OC(C)=O)[C@@H](OC(C)=O)[C@@H]1OC(C)=O | -1.3
CCOC(=O)[C@H](CC(C)C)NC(=O)CCC1CC(OC(=O)NCCc2ccc(F)cc2)CC2(CCCC(COC(=O)NCCC(C)C)O2)O1 (stereo not given in full) | -0.329
CC(C)(C)N1C(=O)[C@H]2[C@H]3[C@H](O)[C@H](O)CC(=O)[C@@H]3CC[C@H]2C1=O | -0.507
CC(=O)OC[C@H]1O[C@H](CCON=C2[C@H]3CCn4c(=O)n(-c5ccccc5)c(=O)n4[C@H]3[C@H](O)[C@@H]3O[C@H]23)C=C[C@@H]1OC(C)=O | -0.374
CC(C)CON=C1C[C@@H](O)[C@@H](O)[C@@H]2[C@@H]3C(=O)N(C(C)(C)C)C(=O)[C@@H]3CC[C@H]12 | 1.75
O=C(NN=C1C[C@@H](O)[C@@H](O)[C@@H]2[C@@H]3C(=O)N(Cc4ccccc4)C(=O)[C@@H]3CC[C@@H]12)OCc1ccccc1 | 0.915
CCc1cc2c(nc1CC)CCN(CCC(C)=NO[C@@H](C)c1cn([C@H](CO)Cc3ccccc3)nn1)C2 | -1.72
CC[C@@H](c1ccccc1)n1c(=O)n2n(c1=O)[C@H]1[C@H](O)[C@@H]3O[C@@H]3C(=O)[C@H]1CC2 | -1.22
CCOC(=O)[C@H](CC(C)C)NC(=O)CCC1CC(OC(=O)NCc2cccc3ccccc23)CC2(CCCC(COC(=O)NCCC(C)C)O2)O1 (stereo not given in full) | -0.267
COC(=O)[C@@H]1CC[C@@H](C)[C@H](c2ccc(Br)cc2)N1 | 0.303
C#CCCCON=C1C[C@@H](O)[C@@H](O)[C@@H]2[C@@H]3C(=O)N(C(C)(C)C)C(=O)[C@@H]3CC[C@@H]12 | -0.315
